Pf growth 48h: inhibits P. falciparum growth in the first generation, 48 h | P. falciparum luciferase growth in erythrocytes, 48 h | Potency, µM (titrated, usually from 28.7 µM), for the others: top-dose activity change, negative = inhibition, usual class: inhibitors | 5.9% of 310,000 active | AID 504832; also: potency is read from the fitted curve at half-maximal effect; % is scaled to controls: 0 for no effect and ±100 for the full control effect
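Erythrocytes infected with P. falciparum carrying an integrated firefly luciferase reporter (2% hematocrit, 0.1% parasitemia final) were exposed to compounds in RPMI 1640 with 0.5% Albumax at 37 C, 5% CO2. Growth inhibition was scored as reduced luminescence.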
LASV entry inh: Lassa virus entry inhibition; AID 540256; 1.2% of 300,000 active; Potency, µM (highest dose often 37.9 µM), inactives show at the top dose activity change, negative = inhibition, usual class: inhibitors; Lassa virus pseudotype entry inhibition, cell reporter; calls by dose curve; tested in HEK293 cells; also: potency is read from the fitted curve at half-maximal effect; % is scaled to controls: 0 for no effect and ±100 for the full control effect; nearly all actives have a fitted effect of over 50% in size
Cycloheximide cs: affects cycloheximide protein synthesis inhibition readout, counter-screen; cell reporter, cycloheximide protein synthesis inhibition counterscreen; max response, %; 12% of 300,000 active; AID 2314; in the data active = max response mostly above about 13%, no sharp cut-off; inactive = mostly below about 14%; also: read at 38.3 µM for the half of the compounds with a filed dose; 0% is about no effect
Marburg entry inh: inhibitors of Marburg virus binding or cell entry; Marburg virus pseudotyped entry inhibition, cell reporter; Potency, µM (series often up to 37.8 µM), for the others: top-dose activity change, negative = inhibition, hits mostly inhibitors; 1.8% of 300,000 active; AID 540276; calls by dose curve; tested in HEK293 cells; also: potency is read from the fitted curve at half-maximal effect; % is scaled to controls: 0 for no effect and ±100 for the full control effect
Shiga inhibitor: inhibitors of Shiga toxin in Vero cells. inhibition, % at 38.7 µM. 9.2% of 290,000 active. Vero cells, Shiga toxin protein synthesis inhibition reporter; in the data active = inhibition mostly above about 28%, no sharp cut-off; inactive = mostly below about 43%; also: 0% is about no effect
Pf growth 96h: inhibits malaria parasite growth, 96 h. Potency, µM (top dose mostly 28.7 µM), inactives show at the top dose activity change, negative = inhibition, actives largely listed as inhibitors. P. falciparum luciferase reporter growth, 96 h. 6.9% of 320,000 active; also: potency is read from the fitted curve at half-maximal effect; % is scaled to controls: 0 for no effect and ±100 for the full control effect
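Compounds incubated with erythrocytes infected by luciferase-expressing P. falciparum (2% hematocrit, 0.05% parasitemia final) for 96 hours, 37 C in 5% CO2. Growth inhibition scored as decreased luciferase luminescence.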
Active calls of the source: *; ? = inconclusive; nt = not tested or not shown; ! = not active in a repeat; [ ] = another dose, or the depositor's remark. Compounds with a hit are over-represented: about 19% of the library has one in this group of screens. Unless noted, calls follow the shape of the dose curve; as a rule, active = well fitted inhibition curve with a large enough effect; inconclusive = small, poorly fitted or top-dose-only effect, or another doubt; inactive = no such curve, though single readings can be large or run the other way.

SMILES	Pf growth 48h	LASV entry inh	Cycloheximide cs	Marburg entry inh	Shiga inhibitor	Pf growth 96h
COc1ccccc1/C=N/OCC(=O)NCc1ccc2c(c1)OCO2	2%	15%	-1	7%	29	0%
Cc1ccc(C(=O)O)cc1N1C(=O)c2cccc3c([N+](=O)[O-])ccc(c23)C1=O	0%	nt	-1	nt	-6	225%
CN(C)S(=O)(=O)c1ccc(/C(O)=C2/C(=O)C(=O)N(CCCN3CCOCC3)C2c2ccncc2)cc1 (stereo not given)	nt	-9%	nt	3%[46.1 µM]	nt	nt
N#Cc1ccccc1NC(=O)Nc1ccc(Cl)cc1	53%	6%	8	?	31	19%
Cc1nc(CCNS(=O)(=O)c2cccs2)cs1	10%	10%	5	0%	-4	?
Fc1ccccc1CSc1ncnc2c1oc1ccccc12	46%	?	-9	?	-11	16%
CCN(CC)CCCN(Cc1cc2cc3c(cc2[nH]c1=O)OCCO3)C(=O)Nc1ccccc1	10µM*	0%	-3	?	-4	nt
CN1\C(=C/C=C/C=C/C=[N+](C)C)C(C)(C)c2ccccc21	?	?	8	?	-7	?
CC(/C=N/NC(=O)Cc1cccs1)=C\c1ccco1	53%	8%	41*	-8%	37	-25%
Nc1nc(-c2ccc(Oc3ccccc3)cc2)c(CC(=O)O)s1	20%	nt	13	nt	23	40%
COc1ccc(-c2nsc(NC(=O)c3ccccc3Br)n2)cc1	nt	14%[46.1 µM]	nt	?	nt	nt
O=C(NCc1ccccc1Cl)c1ccc(CSc2nc3ccncc3[nH]2)cc1	12µM*	?	-4	?	-5	?
Oc1ccc(-c2nc3ncccn3c2Nc2ccc3c(c2)OCO3)cc1	?	5%	-4	17%[46.1 µM]	-22	-1%
O=C(NCc1ccc2c(c1)CCO2)Nc1ccccc1	?	-6%	61*	?	54*	135%
Nc1ccccc1C(=O)NCc1ccco1	2%	?	-1	2%[46.1 µM]	16	-70%
O=C(NC1CCCc2ccccc21)c1ccc(Cl)nc1 (stereo not given)	nt	8%	0	15%[46.1 µM]	-18	-18%
C/C(=N\NC(=O)c1cc(-c2ccc(C)s2)[nH]n1)c1ccco1	76%	-1%	39*	4%	66*	87%
COc1ccc2cc(C(N)=O)/c(=N\NC(=O)c3ccccc3)oc2c1	26%	nt	44*	nt	68*	39%
CCSc1nnc(NC(=O)c2cccnc2)s1	34%	25%[14.3 µM]	17*	?	35	-12%
CCC(C)(C)n1nnnc1C(c1cc2cc(C)ccc2[nH]c1=O)N1CCCc2ccccc21 (stereo not given)	nt	-2%	8	-10%	22	?
C=C1[C@@H](C)[C@H]2[C@H](Cc3ccccc3)NC(=O)[C@]23OC(=O)/C=C/[C@H](O)CCC[C@@H](C)C/C=C/[C@H]3[C@@H]1O	nt	nt	8	nt	33	nt
CCOc1ccc(C(=O)NC(=S)Nc2ccccn2)cc1[N+](=O)[O-]	34%	15%	15*	-7%[46.1 µM]	31	24%
CS(=O)(=O)NN1C(=O)c2ccccc2NC1c1cc2ccccc2nc1Cl (stereo not given)	12%	3%	16*	30%	-8	13%
CN(C)c1ccc(-c2nn3c(-c4ccccc4Cl)nnc3s2)cc1	?	?	-2	-33%	-5	nt
O=C(O)c1ccccc1-c1ccccc1C(=O)Nc1ccccc1	51%	20%	-3	17%	4	36%
SMILES	Pf growth 48h	LASV entry inh	Cycloheximide cs	Marburg entry inh	Shiga inhibitor	Pf growth 96h
c1ccc2c(c1)OCC(c1csc3ncnc(N4CCOCC4)c13)O2 (stereo not given)	-27%	20%	-3	5%	-6	nt
COc1ccccc1NC(=O)c1cccnc1	23%	4%	-1	20%	-5	-1%
CCCC(=O)Nc1nnc(-c2ccc3c(c2)OCO3)s1	0%	nt	-1	nt	-3	84%
CC12CC3CC(C)(C1)CC(N)(C3)C2	?	?	-1	13µM*	-9	6.7µM*!
Cc1cccnc1NC(=S)NC(=O)/C=C/c1ccccc1	?	14%[46.1 µM]	31*	?	78*	10%
CCCCn1c(N)c(N(CCOC)C(=O)c2ccc(N3C(=O)CCC3=O)cc2)c(=O)[nH]c1=O	2%	10%[46.1 µM]	nt	16%	nt	7%
CC(C)OC(=O)Cn1nnc2c(cnn2-c2ccccc2)c1=O	130%	27%	46*	-1%	65*	-29%
COC(c1ccccc1)c1nnc(CCC(=O)N(C)CCc2ccccc2)o1 (stereo not given)	7%	-10%[46.1 µM]	8	-9%[46.1 µM]	5	4%
Cc1csc2c(N3CCN(C(=O)Nc4ccc(OC(F)(F)F)cc4)CC3)ncnc12	1.5µM*	-18%	-1	?	-1	?
CCN(CC)c1ccc(SS(=O)(=O)O)cc1	13µM*	?	6	3%	-3	10µM*!
COC(=O)CNC(c1ccccc1)c1cc(C)ccc1NC(=O)CNC(=O)OCc1ccccc1 (stereo not given)	13µM*	?	-5	-16%	-3	nt
O=C(O)Cc1coc2cc3c(cc12)CCC3	?	?	-1	9%	-7	106%
Cn1c(=O)c2ncn(CC(=O)N/N=C/c3ccco3)c2n(C)c1=O	12%	-2%	-1	1%	-9	5.9µM*
C=CCN(c1ccc(C(=O)Nc2ccc3c(c2)n(C)c(=O)n3C)cc1)S(C)(=O)=O	?	-9%	1	0%	nt	?
O=C(N/N=C/c1cccc([N+](=O)[O-])c1)c1cc2ccccc2o1	5%	0%	10	?	-12	?
COCCN1CCN(C(=O)c2ccc3oc(CCc4ccccc4)nc3c2)CC1	27%	?	23*	11%	35	-17%

Screens: PubChem BioAssay, National Center for Advancing Translational Sciences (NCATS)
